Data reported in PubChem BioAssay (EPA / NIEHS).
Inconclusive results are not listed. Activity calls are given as the source filed them. How the source made its calls, unless noted: active means hit-call score of the fitted dose curve at least 0.9, where 1 is the maximum; inactive means score below 0.9.

Legend:
[1] = target: Paired box protein Pax-6 (Homo sapiens) (UniProt P26367); assay: ATG_Pax6_CIS: Attagene CIS-FACTORIAL HepG2 Assay for human Paired Box 6 (PAX6) (AID 2282956); conditions: HepG2 CIS-FACTORIAL PAX6 reporter transcription, RNA readout; actives raise or lower the signal
Chain of Paired box protein Pax-6 (Homo sapiens) (P26367 whole entry, looked up): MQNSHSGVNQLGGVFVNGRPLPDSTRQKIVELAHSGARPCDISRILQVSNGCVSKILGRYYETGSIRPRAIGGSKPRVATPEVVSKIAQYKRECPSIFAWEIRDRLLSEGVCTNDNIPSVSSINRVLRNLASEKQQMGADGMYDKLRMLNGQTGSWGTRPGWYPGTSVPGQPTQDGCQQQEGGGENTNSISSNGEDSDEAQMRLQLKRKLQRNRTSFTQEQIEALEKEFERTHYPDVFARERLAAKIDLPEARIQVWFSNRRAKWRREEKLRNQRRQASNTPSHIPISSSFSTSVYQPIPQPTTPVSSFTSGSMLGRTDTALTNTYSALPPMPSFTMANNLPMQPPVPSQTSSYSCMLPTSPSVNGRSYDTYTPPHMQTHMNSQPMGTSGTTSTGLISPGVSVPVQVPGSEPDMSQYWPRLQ
Procedure, shortened: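 HepG2 cells transiently transfected with cis-promoter-driven multiplexed reporter units sensing endogenous transcription factor activity; 24 h chemical exposure. Reporter mRNA quantified by RT-PCR, 6-FAM labelling, HpaI digestion and capillary electrophoresis; bidirectional fit versus DMSO baseline.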

[2] = ATG_PXRE_CIS: Attagene CIS-FACTORIAL HepG2 Assay for human Pregnane X Receptor Element (PXRE) (AID 2282957); conditions: HepG2 Attagene CIS-FACTORIAL PXRE reporter, mRNA; actives raise or lower the signal
Procedure, shortened: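 Cells: HepG2, transiently transfected reporter units under cis promoter control. Exposure: 24 h. Detection: reporter mRNA via RT-PCR/CE fluorescence; bidirectional fitting, DMSO-referenced.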

[3] = ATG_PPRE_CIS: Attagene CIS-FACTORIAL HepG2 Assay for human Peroxisome Proliferator-activated Response Element (PPRE) (AID 2282958); conditions: HepG2 PPRE cis-element reporter, Attagene transcription factor profiling; actives raise or lower the signal
Procedure, shortened: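 In this cell-based multiplex, a PPRE cis element drives a reporter sequence in transiently transfected HepG2 cells. Following 24 h treatment, labeled cDNA amplicons are sized and quantified by capillary electrophoresis, with DMSO defining baseline.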

[4] = ATG_RORE_CIS: Attagene CIS-FACTORIAL HepG2 Assay for human RAR-related Orphan Receptor Element (RORE) (AID 2282959); conditions: HepG2 Attagene cis-factorial RORE reporter, mRNA; actives raise or lower the signal
Procedure, shortened: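 Endogenous factor activity at a cis response element is read as reporter transcript levels in HepG2 cells, 24 h post-dose. Transcripts are quantified by RT-PCR with capillary electrophoresis, and data fitted in both directions against DMSO.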

[5] = ATG_Sox_CIS: Attagene CIS-FACTORIAL HepG2 Assay for human SRY-box transcription factor (SOX) (AID 2282960); conditions: HepG2 Attagene cis-factorial SOX reporter, mRNA; actives raise or lower the signal
Procedure, shortened: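 Measures mRNA induction of a SOX1-associated reporter in HepG2 after 24 h dosing. Fluorescently labelled RT-PCR fragments are separated by capillary electrophoresis, and gain or loss relative to DMSO control is fitted.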

[6] = target: Transcription factor Sp1 (Homo sapiens) (UniProt P08047); assay: ATG_Sp1_CIS: Attagene CIS-FACTORIAL HepG2 Assay for human Specificity Protein 1 (Sp1) (AID 2282961); conditions: HepG2 Sp1 cis-reporter transcription, actives raise or lower the signal
Chain of Transcription factor Sp1 (Homo sapiens) (P08047 whole entry, looked up): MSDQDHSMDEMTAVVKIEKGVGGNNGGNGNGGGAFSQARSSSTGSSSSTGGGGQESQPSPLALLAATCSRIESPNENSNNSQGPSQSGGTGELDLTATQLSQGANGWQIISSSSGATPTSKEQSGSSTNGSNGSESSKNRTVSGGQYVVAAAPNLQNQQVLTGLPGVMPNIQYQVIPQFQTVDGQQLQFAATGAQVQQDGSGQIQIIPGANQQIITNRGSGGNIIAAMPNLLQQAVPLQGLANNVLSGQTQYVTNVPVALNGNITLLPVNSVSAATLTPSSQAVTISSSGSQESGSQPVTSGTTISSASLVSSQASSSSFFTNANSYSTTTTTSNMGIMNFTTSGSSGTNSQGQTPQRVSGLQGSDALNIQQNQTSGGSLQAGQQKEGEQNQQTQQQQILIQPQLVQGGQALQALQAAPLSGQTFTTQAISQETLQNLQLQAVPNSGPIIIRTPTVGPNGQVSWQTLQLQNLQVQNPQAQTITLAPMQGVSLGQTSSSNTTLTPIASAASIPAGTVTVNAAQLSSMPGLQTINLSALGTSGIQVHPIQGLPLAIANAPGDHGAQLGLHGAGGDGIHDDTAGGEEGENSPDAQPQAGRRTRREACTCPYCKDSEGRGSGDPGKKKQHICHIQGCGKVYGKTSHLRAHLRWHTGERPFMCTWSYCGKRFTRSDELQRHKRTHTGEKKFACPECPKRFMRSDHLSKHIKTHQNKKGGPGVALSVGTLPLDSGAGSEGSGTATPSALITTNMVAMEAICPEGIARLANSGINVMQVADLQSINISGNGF
Procedure, shortened: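 Cells: HepG2, transiently transfected with cis-regulated multiplexed reporters. Exposure: 24 h. Detection: reporter transcripts amplified, fluorescently labeled, restriction-digested and sized by capillary electrophoresis. Analysis: bidirectional fit relative to DMSO.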

[7] = ATG_SREBP_CIS: Attagene CIS-FACTORIAL HepG2 Assay for human Sterol Regulatory Element Binding (SREBP) (AID 2282962); conditions: HepG2 Attagene cis-factorial SREBP reporter, mRNA; actives raise or lower the signal
Procedure, shortened: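 HepG2 cells transiently transfected with multiplexed cis-promoter reporter units sensing endogenous transcription factors; reporter mRNA measured 24 h after dosing by RT-PCR, 6-FAM labeling, HpaI digestion and capillary electrophoresis. Bidirectional fit versus DMSO.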

[8] = ATG_TCF_b_cat_CIS: Attagene CIS-FACTORIAL HepG2 Assay for human T-Cell-Factor with beta-catenin (TCF/b-cat) (AID 2282965); conditions: HepG2 TCF/beta-catenin cis-reporter transcription, actives raise or lower the signal
Procedure, shortened: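 HepG2 cells transiently transfected with cis-promoter-driven multiplexed reporter units; reporter mRNA measured 24 h after dosing by RT-PCR, FAM labelling, HpaI digestion and capillary electrophoresis. Bidirectional fitting relative to DMSO baseline.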

[9] = ATG_TAL_CIS: Attagene CIS-FACTORIAL HepG2 Assay for human TAL Basal Promoter (AID 2282966); conditions: HepG2 Attagene cis-factorial TAL promoter reporter; actives raise or lower the signal;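 further: background control endpoint measuring basal TAL promoter reporter mRNA not a specific factor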
Procedure, shortened: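 RT-PCR plus capillary electrophoresis quantifies reporter mRNA induction in transiently transfected HepG2 cells after 24 h chemical treatment. DMSO serves as negative control and baseline for bidirectional fitting.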

[10] = ATG_TGFb_CIS: Attagene CIS-FACTORIAL HepG2 Assay for human Transforming Growth Factor (TGF) (AID 2282967); conditions: HepG2 Attagene CIS TGFb reporter, mRNA transcription; actives raise or lower the signal
Procedure, shortened: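 Multiplexed cis-reporter HepG2 system, 24 h treatment; mRNA induction read by fluorescence after RT-PCR and CE; DMSO negative control, bidirectional curve fitting.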

[11] = ATG_VDRE_CIS: Attagene CIS-FACTORIAL HepG2 Assay for human Vitamin D Receptor Element (VDRE) (AID 2282968); conditions: HepG2 VDRE cis-reporter transcription, actives raise or lower the signal
Procedure, shortened: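 Transiently transfected HepG2 cells carrying cis-regulated reporter transcription units were exposed for 24 h. Reporter mRNA was measured by RT-PCR with fluorescent labelling and capillary electrophoresis, and fitted in both directions against DMSO.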

[12] = target: Steroid hormone receptor ERR1 (Homo sapiens) (UniProt P11474); assay: ATG_ERRa_TRANS: Attagene TRANS-FACTORIAL HepG2 Assay for human Estrogen-Related Receptor alpha (ERRa) (AID 2282971; active means hit-call score of the fitted dose curve at least 0.9, where 1 is the maximum); conditions: HepG2 Attagene TRANS reporter, ERRa transactivation
Chain of Steroid hormone receptor ERR1 (Homo sapiens) (P11474 whole entry, looked up, the tested form may be a part): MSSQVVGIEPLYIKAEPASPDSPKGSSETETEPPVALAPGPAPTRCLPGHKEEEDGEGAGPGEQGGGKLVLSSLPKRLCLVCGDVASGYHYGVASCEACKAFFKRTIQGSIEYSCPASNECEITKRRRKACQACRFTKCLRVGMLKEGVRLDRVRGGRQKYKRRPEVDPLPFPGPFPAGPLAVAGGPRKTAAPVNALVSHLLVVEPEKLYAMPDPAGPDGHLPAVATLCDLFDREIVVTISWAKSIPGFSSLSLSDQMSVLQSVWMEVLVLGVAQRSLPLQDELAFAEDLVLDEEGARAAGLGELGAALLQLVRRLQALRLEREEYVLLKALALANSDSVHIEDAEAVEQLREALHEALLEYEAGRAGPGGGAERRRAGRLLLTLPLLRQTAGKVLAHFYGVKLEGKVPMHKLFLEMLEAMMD
Procedure, shortened: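 Reporter transcripts from ERRa-Gal4 chimera activity measured in transiently transfected human HepG2 cells 24 hours after dosing, using RT-PCR with 6-FAM primer extension, HpaI digestion and capillary electrophoresis; DMSO is baseline.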

[13] = target: X-box-binding protein 1 (Homo sapiens) (UniProt P17861); assay: ATG_Xbp1_CIS: Attagene CIS-FACTORIAL HepG2 Assay for human X-box Binding Protein 1 (XBP1) (AID 2282972); conditions: HepG2 XBP1 cis-element reporter, Attagene multiplex; actives raise or lower the signal
Chain of X-box-binding protein 1 (Homo sapiens) (P17861 whole entry, looked up): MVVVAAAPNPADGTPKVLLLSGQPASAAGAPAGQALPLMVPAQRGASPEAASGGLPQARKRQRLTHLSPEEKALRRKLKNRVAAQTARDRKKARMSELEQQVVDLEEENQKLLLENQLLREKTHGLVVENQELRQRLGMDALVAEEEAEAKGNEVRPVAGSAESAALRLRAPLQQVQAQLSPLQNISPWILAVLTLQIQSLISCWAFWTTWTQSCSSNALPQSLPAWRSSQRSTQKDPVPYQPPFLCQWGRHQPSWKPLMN
Procedure, shortened: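 HepG2 cells transiently transfected with multiple cis-element reporter units report endogenous TF activity; 24 h exposure, then reporter mRNA measured by RT-PCR, 6-FAM labelling, HpaI digestion and capillary electrophoresis. Bidirectional fitting versus DMSO.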

[14] = ATG_M_19_TRANS: Attagene TRANS-FACTORIAL HepG2 Assay for M19 Transcription Factor (Internal Marker) (AID 2282974; active means hit-call score of the fitted dose curve at least 0.9, where 1 is the maximum); conditions: HepG2 Attagene TRANS-FACTORIAL M19 internal marker reporter
Procedure, shortened: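 Reporter mRNA induction was measured in transfected HepG2 cells 24 h after dosing. Endpoint fitted upward relative to DMSO and serves as a background control within the multiplexed TRANS panel.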

[15] = ATG_GAL4_TRANS: Attagene TRANS-FACTORIAL HepG2 Assay for GAL4 (Internal Marker) (AID 2282976; active means hit-call score of the fitted dose curve at least 0.9, where 1 is the maximum); conditions: HepG2 Attagene TRANS GAL4 internal marker reporter
Procedure, shortened: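 In transfected human HepG2 liver cells dosed 24 h, GAL4 reporter mRNA serves as a baseline marker. Detection by RT-PCR with fluorescent capillary electrophoresis, activity fitted upward relative to DMSO.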

[16] = target: Estrogen-related receptor gamma (Homo sapiens) (UniProt P62508); assay: ATG_ERRg_TRANS: Attagene TRANS-FACTORIAL HepG2 Assay for human Estrogen-Related Receptor gamma (ERRg) (AID 2282977; active means hit-call score of the fitted dose curve at least 0.9, where 1 is the maximum;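 further: hits increase reporter signal over DMSO so potencies reflect activators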); conditions: HepG2 Attagene TRANS reporter, ERRg transactivation
Chain of Estrogen-related receptor gamma (Homo sapiens) (P62508 whole entry, looked up, the tested form may be a part): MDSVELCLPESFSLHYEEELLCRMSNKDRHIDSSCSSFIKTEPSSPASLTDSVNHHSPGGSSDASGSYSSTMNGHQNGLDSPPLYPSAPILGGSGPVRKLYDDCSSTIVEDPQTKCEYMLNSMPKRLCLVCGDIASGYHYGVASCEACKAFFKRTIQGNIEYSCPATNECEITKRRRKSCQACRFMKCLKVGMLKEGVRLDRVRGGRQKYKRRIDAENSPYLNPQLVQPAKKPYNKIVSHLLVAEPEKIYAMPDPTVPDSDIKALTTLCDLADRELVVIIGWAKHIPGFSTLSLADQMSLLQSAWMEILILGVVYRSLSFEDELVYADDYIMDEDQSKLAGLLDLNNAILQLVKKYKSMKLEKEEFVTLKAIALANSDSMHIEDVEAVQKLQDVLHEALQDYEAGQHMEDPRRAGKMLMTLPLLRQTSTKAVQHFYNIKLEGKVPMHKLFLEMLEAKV
Procedure, shortened: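 HepG2 cells transiently transfected with multiplexed GAL4-UAS reporter units driven by chimeric NR-Gal4 proteins; 24 h exposure. Reporter mRNA quantified by RT-PCR, fluorescent labelling, HpaI digestion and capillary electrophoresis; gain of signal vs DMSO.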

[17] = target: Signal transducer and activator of transcription 3 (Homo sapiens) (UniProt P40763); assay: ATG_STAT3_CIS: Attagene CIS-FACTORIAL HepG2 Assay for human Signal Transducer and Activator of Transcription 3 (STAT3) (AID 2282963); conditions: HepG2, Attagene cis-factorial STAT3 reporter transcription; actives raise or lower the signal
Chain of Signal transducer and activator of transcription 3 (Homo sapiens) (P40763 whole entry, looked up): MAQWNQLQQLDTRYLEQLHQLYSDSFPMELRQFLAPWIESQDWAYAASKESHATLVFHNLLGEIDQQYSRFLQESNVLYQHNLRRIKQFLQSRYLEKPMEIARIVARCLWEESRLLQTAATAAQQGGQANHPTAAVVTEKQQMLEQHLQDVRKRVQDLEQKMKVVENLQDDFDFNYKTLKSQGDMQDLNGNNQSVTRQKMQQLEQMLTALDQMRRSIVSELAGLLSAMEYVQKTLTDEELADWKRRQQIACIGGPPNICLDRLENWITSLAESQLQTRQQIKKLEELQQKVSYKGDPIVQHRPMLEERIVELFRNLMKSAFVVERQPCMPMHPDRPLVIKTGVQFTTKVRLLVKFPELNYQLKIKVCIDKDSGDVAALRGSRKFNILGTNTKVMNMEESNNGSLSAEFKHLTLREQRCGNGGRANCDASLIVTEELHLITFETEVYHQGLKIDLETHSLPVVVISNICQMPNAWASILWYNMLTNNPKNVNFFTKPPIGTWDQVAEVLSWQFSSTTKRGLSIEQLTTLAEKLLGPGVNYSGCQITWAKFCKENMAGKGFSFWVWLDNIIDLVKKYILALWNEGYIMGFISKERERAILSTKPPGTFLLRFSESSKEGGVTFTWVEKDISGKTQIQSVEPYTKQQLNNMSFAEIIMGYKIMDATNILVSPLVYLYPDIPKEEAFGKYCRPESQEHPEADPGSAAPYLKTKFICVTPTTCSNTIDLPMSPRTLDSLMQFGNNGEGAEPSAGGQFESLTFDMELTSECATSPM
Procedure, shortened: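 HepG2 cells transiently transfected with multiple cis-element-driven reporter units report endogenous transcription factor activity. After 24 h compound exposure, reporter mRNA is measured by RT-PCR, 6-FAM labelling, HpaI digestion and capillary electrophoresis. Fitted bidirectionally versus DMSO.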

[18] = ATG_TA_CIS: Attagene CIS-FACTORIAL HepG2 Assay for human TA Basal Promoter (AID 2282964); conditions: HepG2 Attagene CIS-factorial TA basal promoter reporter; actives raise or lower the signal
Procedure, shortened: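 Cis-factorial format in HepG2: reporters report endogenous factors, not chimeric Gal4 fusions. After 24 h treatment, reporter transcripts were measured by RT-PCR-capillary electrophoresis fluorescence, analysed bidirectionally versus DMSO.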

[19] = target: Nuclear receptor subfamily 1 group I member 3 (Homo sapiens) (UniProt Q14994); assay: ATG_CAR_TRANS: Attagene TRANS-FACTORIAL HepG2 Assay for human Constitutive Androstane Receptor (CAR) (AID 2282969; active means hit-call score of the fitted dose curve at least 0.9, where 1 is the maximum;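 further: activators raise reporter mRNA above DMSO so AC50 marks induction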); conditions: HepG2 Attagene TRANS-FACTORIAL CAR reporter
Chain of Nuclear receptor subfamily 1 group I member 3 (Homo sapiens) (Q14994 whole entry, looked up, the tested form may be a part): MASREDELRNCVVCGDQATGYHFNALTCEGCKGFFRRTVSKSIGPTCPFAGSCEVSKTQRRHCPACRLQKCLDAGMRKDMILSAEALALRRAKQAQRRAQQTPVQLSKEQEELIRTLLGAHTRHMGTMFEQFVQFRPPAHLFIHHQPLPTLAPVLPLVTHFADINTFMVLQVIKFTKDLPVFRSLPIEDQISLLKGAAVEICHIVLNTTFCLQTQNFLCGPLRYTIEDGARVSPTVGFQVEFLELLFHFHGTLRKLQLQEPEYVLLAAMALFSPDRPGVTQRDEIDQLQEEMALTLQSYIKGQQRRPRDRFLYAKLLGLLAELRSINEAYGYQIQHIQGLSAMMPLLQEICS
Procedure, shortened: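 HepG2 cells transiently transfected with GAL4-UAS reporter units; TRANS format reads activity of exogenous chimeric NR-Gal4 protein. After 24 h dosing, reporter mRNA quantified by RT-PCR, 6-FAM labelling and capillary electrophoresis; gain of signal fitted against DMSO.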

[20] = target: Estrogen receptor (Homo sapiens) (UniProt P03372); assay: ATG_ERa_TRANS: Attagene TRANS-FACTORIAL HepG2 Assay for human Estrogen Receptor alpha (ERa) (AID 2282970; active means hit-call score of the fitted dose curve at least 0.9, where 1 is the maximum); conditions: HepG2 Attagene TRANS ERa GAL4 reporter, mRNA
Chain of Estrogen receptor (Homo sapiens) (P03372 whole entry, looked up, the tested form may be a part): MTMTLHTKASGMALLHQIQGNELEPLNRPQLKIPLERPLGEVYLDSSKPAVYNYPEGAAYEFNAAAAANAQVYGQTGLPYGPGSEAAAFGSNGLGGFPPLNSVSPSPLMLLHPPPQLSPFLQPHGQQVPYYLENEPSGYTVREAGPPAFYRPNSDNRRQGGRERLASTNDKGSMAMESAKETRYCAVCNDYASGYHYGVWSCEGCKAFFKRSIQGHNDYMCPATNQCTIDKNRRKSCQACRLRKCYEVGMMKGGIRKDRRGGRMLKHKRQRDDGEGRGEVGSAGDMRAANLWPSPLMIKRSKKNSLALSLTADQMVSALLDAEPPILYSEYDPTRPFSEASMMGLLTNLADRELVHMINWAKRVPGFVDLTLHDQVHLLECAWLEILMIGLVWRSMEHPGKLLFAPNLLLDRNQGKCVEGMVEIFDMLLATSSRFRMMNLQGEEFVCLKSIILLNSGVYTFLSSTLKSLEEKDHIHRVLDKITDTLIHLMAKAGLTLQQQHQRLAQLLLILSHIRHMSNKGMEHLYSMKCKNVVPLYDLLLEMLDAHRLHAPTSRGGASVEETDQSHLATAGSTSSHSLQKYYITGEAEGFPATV
Procedure, shortened: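 Cells: HepG2, transiently transfected. Construct: GAL4-UAS reporter units regulated by exogenous NR-Gal4 chimeras. Time: 24 h. Detection: reporter mRNA by RT-PCR, capillary electrophoresis, fluorescence. Baseline: DMSO, upward fitting.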

Measured: AC50

CCN(CC)c1ccc(C(=C2C=CC(=[N+](CC)CC)C=C2)c2ccc(S(=O)(=O)O)cc2S(=O)(=O)[O-])cc1
active: [2] 63.4 µM
not listed: [17] | [18] | [19] | [20]
inactive: all other assays above

CCCCCCCCCCCCN
not listed: [7] | [11] | [12] | [16] | [20]
inactive: all other assays above

O=Nc1ccc(Nc2ccccc2)cc1
active: [1] 33.4 µM | [2] 22.6 µM | [5] 47.6 µM | [6] 55 µM | [8] 20.9 µM | [11] 30.3 µM | [19] 26.7 µM | [20] 34.9 µM
not listed: [7] | [12] | [15]
inactive: all other assays above

O=[N+]([O-])c1ccc(Nc2ccc(Nc3ccccc3)c(S(=O)(=O)O)c2)c([N+](=O)[O-])c1
active: [2] 27 µM | [3] 49.2 µM | [4] 40.1 µM | [8] 134 µM | [10] 148 µM | [13] 172 µM
not listed: [7] | [12] | [16] | [19] | [20]
inactive: all other assays above

Cc1cccc(C)c1C
not listed: [10] | [12] | [14] | [15] | [16] | [17] | [20]
inactive: all other assays above

CCO[Si](CCCS)(OCC)OCC
not listed: [7] | [11] | [12] | [16] | [19] | [20]
inactive: all other assays above
